Compounds with a hit are over-represented: about 17% of the library has one in this group of screens.
HT1080-NT tox – kills 2HG-producing HT-1080-NT fibrosarcoma cells; HT-1080-NT fibrosarcoma viability, CellTiter-Glo ATP luminescence, 48 h; Potency, µM (highest dose often 46.1 µM), for inactives: at the top dose activity, negative = less viability, hits mostly cytotoxic; AID 686970; 1.6% of 360,000 active;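 also: NT is the 2HG producing partner of a matched IDH1 knockdown line; 0% = DMSO-treated cells and -100% = media-only wells without cells; nearly all actives have a fitted effect of over 55% in size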
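Luminescent CellTiter-Glo readout after 48 hours of compound exposure at 37 degrees C defined viability of HT-1080-NT cells. Activity was normalized to DMSO wells and cell-free media wells; concentration-response curves were fitted and assigned curve classes.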
TDP1 cell noCPT – qHTS for Inhibitors of human tyrosyl-DNA phosphodiesterase 1 (TDP1): qHTS in cells in absence of CPT | DT40 Tdp1-/- hTDP1 cells, no CPT, ATP luminescence, 48 h | Potency, µM (series often up to 46.2 µM), inactives show at the top dose activity change, negative = growth inhibition, most hits filed as inhibitors | 15% of 420,000 active; also: % is scaled to controls: 0 for no effect and ±100 for the full control effect; nearly all actives have a fitted effect of over 55% in size
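Chicken DT40 Tdp1-/- cells stably complemented with human TDP1 were seeded at 400 cells/well with DMSO in place of 20 nM camptothecin. After compound pinning, cells grew at least 48 hr at 37 °C; viability read by CellTiter-Glo luminescence.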
DT40 TDP1 CPT – DT40-hTDP1 cell growth loss with CPT; chicken DT40 Tdp1-/-;hTDP1 cells + 20 nM CPT, ATP luminescence, 48 h; Potency, µM (top dose mostly 46.2 µM), without a hit: top-dose activity change, negative = growth inhibition, usual class: inhibitors; 12% of 420,000 active; also: % is scaled to controls: 0 for no effect and ±100 for the full control effect; nearly all actives have a fitted effect of over 55% in size
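Cell growth measured by CellTiter-Glo luminescence after a minimum 48 h, 37 C compound exposure with 20 nM CPT in Tdp1-knockout DT40 cells stably expressing hTDP1, seeded 400/well; qHTS titration format.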
TGFb SMAD3 inh – blocks TGF-b signaling | AID 588855 | 1.2% of 410,000 active | HepG2 CAGA-GFP TGF-b/SMAD3 reporter, GFP fluorescence, 18 h; TGF-beta stimulated, 500 pg/mL final | Potency, µM (series often up to 46.1 µM), inactives show at the top dose activity, negative = inhibition, actives largely listed as inhibitors; also: % is scaled to controls: 0 for no effect and ±100 for the full control effect; nearly all actives have a fitted effect of over 65% in size
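Per well, imaged GFP fluorescence of HEPG2 CAGA-GFP cells gives the signal; cells get compound, then TGF-beta (500 pg/mL final), 18 h at 37 degrees C; %Activity versus -TGF-beta and +DMSO controls.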
HepG2 viability – kills HepG2 cells in TGF-b inhibitor counter-screen. 0.76% of 410,000 active. Potency, µM (doses to about 46.1 µM), for inactives: at the highest dose activity change, negative = cytotoxicity, hits mostly cytotoxic. HepG2 CAGA-GFP viability, ATP luminescence, 18 h. AID 588856
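CellTiter-Glo luminescence gave cytotoxicity after 18 hours at 37 degrees C. The cells were HepG2 CAGA-GFP in 1% FBS DMEM, stimulated with 500 pg/mL TGF-beta after compound addition. %Activity was normalised to no-cell wells (complete cell-killing) and DMSO (no toxicity), and curves were fitted and classified.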
HT1080 IDH1KD tx – kills HT-1080 cells with IDH1 knockdown; HT-1080 IDH1 knockdown viability, ATP luminescence, 48 h; Potency, µM (highest dose often 46.1 µM), for inactives: top-dose activity, negative = toxicity, actives largely listed as cytotoxic; 2% of 360,000 active;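 also: 0% = DMSO wells and -100% = cell-free medium wells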
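Using the IDH1-knockdown HT-1080 line run in the same batch and compound series as the NT line, viability after 48 h at 37 °C was determined by CellTiter-Glo luminescence and expressed as % activity.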
Starred values were filed as active, the others as inactive; ? = inconclusive; . = not tested or not shown; [ ] = dose if it differs, or a comment. Calls follow the shape of the dose curve; as a rule, active = well fitted curve in the direction sought with a large enough effect; inconclusive = small, poorly fitted or top-dose-only effect, or another doubt; inactive = no such curve, though single readings can be large; an effect the other way counts as inactive or inconclusive. Potency is read from the fitted curve at half-maximal effect.

SMILES	HT1080-NT tox	TDP1 cell noCPT	DT40 TDP1 CPT	TGFb SMAD3 inh	HepG2 viability	HT1080 IDH1KD tx
CCCCn1cc2c(c1-c1ccc(Cl)cc1)c(=O)n(C)c(=O)n2C	.	15µM*	?	?	-16%	.
CCc1nc2c(OCc3ccccc3C)cccn2c1N(C)C(=O)C1CC1	?	23µM*	?	2%	-2%	7%
COc1ccc(-c2cn[nH]c2-c2ccc(OCc3ccccc3)cc2O)cc1OC	?	18µM*	16µM*	?	-54%	13µM*
COc1ccc(CN(C)C(=O)CCN(c2ccccc2)S(=O)(=O)c2ccc(C)cc2)c(OC)c1	-11%	23µM*	21µM*	0%	-23%	0%
CC(Oc1ccccc1)C(=O)Nc1nc(-c2ccncc2)cs1 (stereo not drawn)	-2%[9.24 µM]	-11%	?	20%	-17%	2%
O=S(=O)(c1ccc(NC(=S)NC23CC4CC(CC(C4)C2)C3)cc1)N1CCCCC1	0%	21µM*	?	0%	-5%	2%
COc1ccc(S(=O)(=O)N2CCCCCC2)cc1C(=O)N(C)Cc1ccc(C)cc1	-1%	?	?	-11%	-4%	-13%
N#Cc1c(N)n(CCOC(=O)c2cccc([N+](=O)[O-])c2)c2nc3ccccc3nc12	-20%	10µM*	-22%	2%	-17%	-8%
CC(C)CC1=NN(C(=O)c2ccco2)C(O)(C(F)(F)F)C1 (stereo not drawn)	6%	?	-17%	-2%	0%	25%
CCC(=O)Nc1cccc(NC(=O)CSc2nnc(-c3ccc(NS(C)(=O)=O)cc3)n2CC)c1	2%	20%	1%	-10%	-1%	0%
COc1cccc(CN(C(=O)c2oc3ccccc3c2C)C2CCS(=O)(=O)C2)c1 (stereo not drawn)	.	21µM*	?	?	-26%	.
CC(C)N(C(=O)CSc1ccc(S(=O)(=O)N2CCCCC2)cn1)c1ccccc1	0%	15µM*	?	?	-21%	-2%
COc1cc2cc(C(=O)N3CCc4ccccc4C3)[nH]c2cc1OC	7%	4%	-4%	8%	8%	20%
CCOc1ccccc1NC(=O)CN1C(=O)CC(c2ccc(OC)c(OC)c2)Sc2ccccc21 (stereo not drawn)	.	.	.	-3%	-23%	.
COc1ccccc1C(=O)NC(=O)Nc1ccc(-c2cc(C(F)(F)F)nn2-c2ccccc2)cc1	.	4.6µM*	5.8µM*	30%	4%	.
Cc1ccc(NC(=S)N/N=C/c2ccc(Cl)c([N+](=O)[O-])c2)cc1	-4%	-6%	10%	-25%	-33%	-4%
CC1(C)OC(=O)C2=C(C[C@@H](C3CCCCC3)O[C@H]2c2ccccc2)O1	?	16µM*	?	.	.	?
COc1ccc([N+](=O)[O-])cc1NCc1ccccc1C	-15%	-27%	-20%	16%	-37%	?
COCCn1c(=O)c(-c2ccc(F)c(F)c2)nc2cncnc21	.	-4%	-4%	.	.	.
O=S(=O)(c1ccccc1)c1nc(-c2ccccc2)oc1NCc1cccnc1	-4%	-24%	-17%	17%	0%	-1%
Cc1ccccc1Nc1nnc(SCc2cc(=O)n3ccsc3n2)s1	-3%[9.24 µM]	16µM*	?	-5%	-24%	?
COc1ccc(N(CC(=O)N2CCc3ccccc3C2)S(=O)(=O)c2ccccc2)cc1	-4%	18µM*	18µM*	0%	-17%	3%
COc1ccc(Br)cc1CN(C)CC(O)COc1ccc(Br)cc1 (stereo not drawn)	21µM*	?	?	?	18µM*	?
O=C(O)c1c(C(=O)O)c2ccccc2[nH]c1=O	.	-9%[9.04 µM]	-18%[9.04 µM]	.	.	.

Screening results deposited in PubChem by National Center for Advancing Translational Sciences (NCATS).
